Screening data (PubChem BioAssay)
JMJD2A Tudor – JMJD2A Tudor domain (human) inhibition; O75164; AlphaScreen JMJD2A-Tudor / H3K4me3 peptide binding; Potency, µM (series often up to 114 µM), hits mostly inhibitors; hit rate 4.4% among 390,000; AID 504339; note: nearly all actives have a fitted effect of over 50% in size
HP1b chromo inh – blocks HP1-beta chromodomain binding to methylated histone tails. AlphaScreen HP1-beta / biotin-H3K9me3 peptide binding. Potency, µM (top dose mostly 114 µM), most hits filed as inhibitors. hit rate 0.56% among 390,000; note: nearly all actives have a fitted effect of over 70% in size
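HP1-beta protein (50 nM final) preincubated 30 min at room temperature with biotinylated H3(1-18)K9me3 peptide (50 nM) in PBS pH 7.4, 0.01% Tween-20, then compound added for 30 min. AlphaScreen streptavidin donor/nickel chelate acceptor beads (10 ug/mL final), 30 min dark, luminescence read.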
PLK1 PBD block – inhibitors of human PLK1 polo-box domain binding | P53350 | Plk1 PBD binding of FITC phosphopeptide, fluorescence polarization | Potency, µM, most hits filed as inhibitors | hit rate 2.8% among 360,000; note: series mostly up to about 57 µM; nearly all actives have a fitted effect of over 65% in size
PI5P4Ka inh – PI5P4K alpha (human) kinase inhibition | max response, % | PI5P4Kalpha enzyme, ADP-Glo luminescence, 60 min; hits give low values | P48426 | hit rate 1.2% among 330,000 | AID 652105; active = max response of -50% or lower; inconclusive = between -30% and -50%; inactive = -30% or higher; note: value at the top dose of about 77 µM
Target sequence (P48426 whole entry, looked up): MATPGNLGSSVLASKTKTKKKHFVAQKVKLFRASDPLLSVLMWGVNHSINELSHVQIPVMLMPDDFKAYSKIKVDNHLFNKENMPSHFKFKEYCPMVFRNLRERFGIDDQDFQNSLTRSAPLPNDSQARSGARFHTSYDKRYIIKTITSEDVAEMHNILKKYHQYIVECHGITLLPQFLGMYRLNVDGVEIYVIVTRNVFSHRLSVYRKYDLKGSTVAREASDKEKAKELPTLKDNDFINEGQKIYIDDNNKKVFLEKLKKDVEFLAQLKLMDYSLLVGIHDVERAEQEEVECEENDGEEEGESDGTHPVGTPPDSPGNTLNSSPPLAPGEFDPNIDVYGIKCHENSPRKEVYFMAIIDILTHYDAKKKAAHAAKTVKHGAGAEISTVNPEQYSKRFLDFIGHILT
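Compounds were pin-transferred onto PI5P4Kalpha and substrate in HEPES pH 7.4 buffer with EGTA, CHAPS and 5% DMSO. ATP (5 microM final) started the reaction, which ran 60 minutes at room temperature before ADP-Glo detection.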
BAZ2B block – BAZ2B (human) inhibition | Q9UIF8 | AlphaScreen BAZ2B-H3K14Ac peptide displacement | Potency, µM (highest dose often 114 µM), usual class: inhibitors | hit rate 4.4% among 360,000 | AID 504333; note: nearly all actives have a fitted effect of over 60% in size
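BAZ2B 50 nM plus b-H3(5-23)K14Ac 50 nM, PBS pH 7.4/0.01% Tween-20, 30 min RT; compound added (max 110 uM), 30 min RT; streptavidin donor/Ni-chelate acceptor beads 10 ug/mL final, 20 min dark; AlphaScreen read.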
G9a inh – G9a (human) methyltransferase inhibition | G9a H3K9 monomethylation, AlphaScreen, 2 h | Potency, µM (doses to about 102 µM), hits mostly inhibitors | hit rate 8.8% among 350,000; note: nearly all actives have a fitted effect of over 75% in size
Target sequence (Q96KQ7 913-1193 limits assumed): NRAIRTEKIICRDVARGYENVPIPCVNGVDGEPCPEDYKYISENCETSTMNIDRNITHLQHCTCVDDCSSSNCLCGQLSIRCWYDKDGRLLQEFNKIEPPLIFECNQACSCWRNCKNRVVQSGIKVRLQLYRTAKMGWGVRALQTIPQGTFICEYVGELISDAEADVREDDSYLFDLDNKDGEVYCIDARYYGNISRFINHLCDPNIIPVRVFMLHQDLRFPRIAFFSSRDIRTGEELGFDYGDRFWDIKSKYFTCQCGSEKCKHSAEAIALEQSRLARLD
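Signal arises when biotinylated H3K9 peptide, once monomethylated, bridges streptavidin donor and antibody-captured acceptor beads. Enzyme at 20 nM was preincubated 15 min with test compounds; peptide 500 nM and SAM 20 uM then reacted for 2 h.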
Each line names hits and unclear results; the compound was inactive in the other large screens. Shown are actives, neighbours in structure and some others; about 12% of the full set was active somewhere. Unless noted, calls come from the whole dose curve; as a rule, active = well fitted curve in the direction sought with a large enough effect; inconclusive = small, poorly fitted or top-dose-only effect, or another doubt; inactive = no such curve, though single readings can be large; an effect the other way counts as inactive or inconclusive.

Cc1cc(C)n(/N=C/c2ccc(O)cc2)c(=O)c1C#N	PLK1 PBD block 30µM
C/C(=N\N=C(/N)SC1CC(=O)N(c2ccc(Cl)cc2)C1=O)c1cccs1 (stereo not drawn)	JMJD2A Tudor inconclusive, BAZ2B block inconclusive, G9a inh 40µM
CC(C)=CCc1cc([C@@H]2CC(=O)c3ccc(O)c(CC=C(C)C)c3O2)ccc1O	JMJD2A Tudor inconclusive, PI5P4Ka inh -99.5 (no result: BAZ2B block, G9a inh)
CC1(C)CC(=O)C=C(OC(=O)c2ccc(Cl)cc2)C1	PLK1 PBD block 11.9µM
CC(C)c1ccc(CNC(=O)C(=O)Nc2nccs2)cc1	JMJD2A Tudor inconclusive, G9a inh 7.08µM
Cc1ccc(C)c(NC(=O)C(=O)NCCc2csc(-c3cccc(F)c3)n2)c1	none (no result: PLK1 PBD block, PI5P4Ka inh)
Cc1ccccc1-n1c(-c2csc(C)c2C)n[nH]c1=S	JMJD2A Tudor 50.1µM, G9a inh 1µM
COCCN1C(=O)C(=O)/C(=C(/O)c2ccc(C)cc2)C1c1ccccn1 (stereo not drawn)	G9a inh 50µM
Cc1cc(C)cc(N(CC(=O)NCC2CCCO2)C(=O)CN2C(=O)COc3ccccc32)c1 (stereo not drawn)	JMJD2A Tudor inconclusive, PLK1 PBD block 30µM (no result: PI5P4Ka inh)
CCOc1ccc2[nH]cc(S(=O)(=O)c3ccc(C)cc3)c(=O)c2c1	none
Cn1c(=O)c2cc(NC(=O)NCCc3cccs3)ccc2n1Cc1ccccc1	none (no result: JMJD2A Tudor, HP1b chromo inh, BAZ2B block, G9a inh)
CC1=C(C(=O)OCCCCCl)C(c2cc3c(cc2Br)OCO3)NC(=O)N1 (stereo not drawn)	none
Cc1ccc(C(O)(C(=O)NNS(=O)(=O)c2ccc(C)cc2)c2ccc(C)cc2)cc1	none
Nc1ccc2c(c1)-c1ccccc1S(=O)(=O)N2	JMJD2A Tudor inconclusive, PI5P4Ka inh inconclusive, BAZ2B block inconclusive, G9a inh 32µM
COc1ccc(NS(=O)(=O)c2ccc3c(c2)[C@H]2C=CC[C@H]2[C@@H](c2ccc(C(=O)O)cc2)N3)cc1	JMJD2A Tudor 45µM, HP1b chromo inh 35µM, PLK1 PBD block 21µM, PI5P4Ka inh -65, BAZ2B block 40µM, G9a inh 25µM
COc1ccc(CC(=O)OCC(=O)N2CCc3ccccc32)cc1OC	none
Cc1ccc(/C=N/n2c(C)cc(C)c(C#N)c2=O)cc1	none (no result: PI5P4Ka inh)
CN(CC(=O)Nc1c(Cl)cccc1Cl)C(=O)Cc1ccc2c(c1)CCC2	HP1b chromo inh inconclusive, PLK1 PBD block 15µM, G9a inh 3.5µM
CCN(C(=O)C1CCN(S(=O)(=O)c2cc(Br)cc3c2N(C(C)=O)CC3)CC1)c1cccc(C)c1	none (no result: PLK1 PBD block, PI5P4Ka inh)
O=c1cc(C(F)(F)F)nc(-n2[nH]c3c(c2=O)CCCC3)[nH]1	BAZ2B block 2.51µM, G9a inh inconclusive
O=C(NCC1CCN(Cc2ccccc2Cl)CC1)Nc1ccccc1F	none
Nc1sc(Cc2ccccc2)cc1C(=O)NC1CCCCC1	PLK1 PBD block 27µM (no result: JMJD2A Tudor, HP1b chromo inh, BAZ2B block, G9a inh)
O=C(CSc1nnnn1C1CCCCC1)N1CCOCC1	PLK1 PBD block 27µM
CCC(CC)C(=O)NCc1ccccc1Cl	none
COc1ccc(NC(=O)CCc2nnc3n(CC(C)C)c(=O)c4ccccc4n23)cc1	none (no result: PLK1 PBD block, PI5P4Ka inh)
CCOc1cc(/C=N/NC(=O)Cc2ccc(C(F)(F)F)cc2[N+](=O)[O-])ccc1O	G9a inh inconclusive
O=C(Nc1nccs1)c1cnccn1	JMJD2A Tudor inconclusive, BAZ2B block inconclusive, G9a inh 6.3µM (no result: PI5P4Ka inh)
COc1ccc(-n2sc3c(c2=S)-c2cc(OC)ccc2NC3(C)C)cc1	JMJD2A Tudor 3.2µM, HP1b chromo inh 10µM, PLK1 PBD block 24µM, BAZ2B block 11µM, G9a inh 10µM
CC(C(=O)Nc1sc2c(c1C#N)CCCCC2)N1C(=O)c2ccccc2C1=O (stereo not drawn)	BAZ2B block inconclusive, G9a inh 3.2µM
CC(=O)Nc1sc(N/N=C\c2ccc(O)cc2)nc1-c1cccs1	JMJD2A Tudor 40µM, HP1b chromo inh inconclusive, PLK1 PBD block 27µM, BAZ2B block inconclusive, G9a inh 32µM
CCCCNc1ccc2c3c(cccc13)C(=O)N(CCCC)C2=O	PLK1 PBD block 2.1µM
Cc1c(C(=O)N2CCCCCC2)c(S(=O)(=O)NCc2ccc(Br)cc2)c(C)n1C	BAZ2B block inconclusive (no result: PLK1 PBD block, PI5P4Ka inh)
CS(=O)(=O)c1ccc(Cl)c(NC(=O)Cc2ccccc2F)c1	JMJD2A Tudor 22µM, PLK1 PBD block 27µM
NNc1ccc2nncn2n1	G9a inh 50.1µM
COc1cc(OC)cc(C(=O)NCC(=O)OCC(=O)Nc2ncc(Cl)cc2Cl)c1	G9a inh 71µM
CCCNC(=O)c1c(O)c2c([nH]c1=O)CCCC2	PLK1 PBD block inconclusive
Cn1cccc1C(=O)N1CCC[C@@]2(CCN(c3ccncc3)C2)C1	none (no result: JMJD2A Tudor, HP1b chromo inh, PLK1 PBD block, PI5P4Ka inh, BAZ2B block)
CN=c1scc(C)n1/N=C/c1cc(Br)c(O)c(Br)c1	JMJD2A Tudor inconclusive, BAZ2B block 35µM, G9a inh 11µM
CC(C)c1ccc2c(c1)C(=O)NC(C)(C)C2	JMJD2A Tudor inconclusive, PLK1 PBD block 27µM
CCOc1ccc(S(=O)(=O)NCCCl)cc1	none (no result: G9a inh)
CC(C)CC(=O)Nc1nnc(S(=O)(=O)Nc2ccccc2)s1	none
O=C(NC1CCCCC1)C(=S)NCCc1ccccc1	PLK1 PBD block 24µM, G9a inh 11µM
CCOC(=O)c1ccc(NC(=O)C(C)N(c2ccc(OCC)cc2)S(C)(=O)=O)cc1 (stereo not drawn)	G9a inh inconclusive (no result: PLK1 PBD block, PI5P4Ka inh)
O=C(O)c1ccc(S(=O)(=O)Nc2ccc(O)c(Sc3nc4ccccc4s3)c2)cc1	JMJD2A Tudor 89µM, PLK1 PBD block 27µM, PI5P4Ka inh inconclusive, BAZ2B block inconclusive (no result: G9a inh)
O=C(COC(=O)c1ccc([N+](=O)[O-])o1)Nc1ncc(Cl)cc1Cl	none (no result: BAZ2B block, G9a inh)
COc1ccc(C(=O)NNC2=CC(=O)CC(C)(C)C2)cc1	none
O=[N+]([O-])c1ccc(S(=O)(=O)N2CCN(c3nc(-c4cccs4)nc4ccccc34)CC2)cc1	none (no result: PLK1 PBD block, PI5P4Ka inh, BAZ2B block, G9a inh)
CCC(=O)Nc1nnc(-c2cccs2)s1	none
